{
  "source": "PubChem BioAssay (NCATS)",
  "note": "“And” between values parts separate entries of the source, which are not always exact repeats. Identical values can stand only once. Inconclusive results are not listed. Where a call stands in place of a potency, no number is given. A structure can be active in one record and inactive in another. The source made the active and inactive calls. The call rests on the fitted dose curve; in most records, active means well fitted cell-killing curve with a large enough effect; inconclusive means small, poorly fitted or top-dose-only effect, or effect the other way; inactive means no such curve, though single readings can be large or run the other way.",
  "data": [
    {"assay": "Viability qHTS for spleen associated tyrosine kinase inhibitor (SYKi) drug resistant MV4-11 cells (AID 1963824); further: nearly all actives have a fitted effect of over 35% in size; further: potency means the concentration at half of the fitted maximal effect", "settings": "SYKi-resistant MV4-11 viability, CellTiter-Glo, 72 h; series mostly up to 45 µM", "excerpt": "Department of Medicine, Hematology/Oncology\nUniversity Hospital Frankfurt, Germany.\nTrials have shown promising clinical activity of the selective SYK inhibitor entospletinib in patients with high expressing HOXA9/MEIS1 acute leukemias. As the development of resistance mechanisms is a common problem in the use of targeted drugs, we performed a chemical library screen to identify drug sensitivities in SYK inhibitor resistant AML cells. […] Glucocorticoids are potent immunosuppressants which work in part by inhibiting the transcription of cytokine genes.\nDescribed herein is a viability screen to look for activity in the SYK inhibitor drug resistant cell line against four NCATS compound libraries (MIPE 5.0, NPC, NPACT, and Kinase) totaling 11372 compounds. Active hits were reacquired for confirmation and further secondary assay testing.\nSEQUENCE No. (e.g., 1, 2, 3, etc.); […] (e.g., Cells, Incubation, Reagent, etc.); VALUE; DESCRIPTION.\n1; Media; 2uL; white, solid-bottom Corning assay plate.\n2; Compounds; 23nL; Echo acoustic dispenser.\n3; Cell; 5uL; 500 cells per well.\n4: Incubation; 72hr; 37 C, 5% CO2, 95% humidity.\n5; Reagent; 3uL; CellTiter-Glo reagent (Promega).\n6; Incubation; 10min; room temperature.\n7; Detection; Luminescence; ViewLux plate reader (PerkinElmer).\nNOTES (numbers refer to Sequence numbers above\n1. Quantitative high-throughput screening (qHTS) of small molecule compounds was conducted on drug resistant SYKi MV4-11 cell line.\n2. Twenty-three nanoliter of small molecule compounds were added to each assay plates using the Echo acoustic dispenser (Beckman Coulter).\n3. Cells were seeded into the assay plates at a final density of 500 cells in 5uL of media per well using the Multidrop Combi dispenser.\n4. Plates were covered with stainless steel gasketed lids and incubated for 72 hours at standard cell culture conditions.\n5. Viability was assessed by adding 3uL of CellTiter-Glo detection reagent (Promega).\n6. Plates were covered with gasket lids and incubated for 10 minutes at room temperature.\n7. Luminescence was measured on a ViewLux plate reader (PerkinElmer).", "values": [
      {"compound": "CCOC(=O)C1=C(C)NC2=C(C(=O)CC(C)(C)C2)C1c1ccc(-c2ccccc2)cc1", "note": "(stereo not given)", "Potency": "18.4 µM (active) and 18.6 µM (active)"},
      {"compound": "OC[C@H]1O[C@@H](O[C@@H]2[C@@H](CO)O[C@](O)(CO)[C@H]2O)[C@H](O)[C@@H](O)[C@H]1O", "Potency": "inactive"},
      {"compound": "C[C@@H]1C[C@H]2[C@@H]3C[C@H](F)C4=CC(=O)C(Cl)=C[C@]4(C)[C@@]3(F)[C@@H](O)C[C@]2(C)[C@@]1(O)C(=O)CO", "Potency": "11.9 µM (active)"},
      {"compound": "O=C(NCC1CCN(Cc2cccc(Cl)c2)CC1)[C@@H]1CCCN(c2ncnc3c2nc2n3CCCC2)C1", "Potency": "10.3 µM (active)"},
      {"compound": "Cc1nc(-c2cn3c(n2)-c2ccc(-c4cnn(C(C)(C)C(N)=O)c4)cc2OCC3)n(C(C)C)n1", "Potency": "2.59 µM (active)"},
      {"compound": "OC1C(O)C(O)C(O)C(O)C1O", "note": "(stereo not given)", "Potency": "inactive"},
      {"compound": "CN1C(C)(C)CCCC1(C)C", "Potency": "inactive"},
      {"compound": "CN1C[C@@H]2c3ccccc3Oc3ccc(Cl)cc3[C@H]2C1", "Potency": "18.6 µM (active)"},
      {"compound": "Cc1ccc(C)c(NC(=O)CNS(=O)(=O)c2ccc3[nH]c(=O)oc3c2)c1", "Potency": "inactive"},
      {"compound": "C=CC(C)(O)CC/C=C(\\C)COC1O[C@H](CO)[C@@H](O)[C@H](O)[C@H]1O", "note": "(stereo not given in full)", "Potency": "inactive"},
      {"compound": "Cc1ccc(Nc2cc(-c3cccc(N4C(=O)c5ccccc5C4=O)c3)ncn2)cc1NS(C)(=O)=O", "Potency": "16.6 µM (active)"},
      {"compound": "FC(F)(F)c1ccc(/C=C/c2nc(COc3ccc(CCCCn4ccnn4)cc3)co2)cc1", "Potency": "0.0263 µM (active)"},
      {"compound": "CC1(C)[C@@H]2CC[C@@]1(C)C(=O)C2", "Potency": "inactive"},
      {"compound": "COC(=O)C1(C)c2[nH]c3ccccc3c2CCN1C(=O)CCl", "note": "(stereo not given)", "Potency": "2.91 µM (active)"},
      {"compound": "CCC[C@@H]1C[C@@H](C(=O)N[C@H](C(C)Cl)[C@H]2O[C@H](SC)[C@H](O)[C@@H](O)[C@H]2O)N(C)C1", "note": "(stereo not given in full)", "Potency": "inactive"},
      {"compound": "CC(C)(O)C1CCC2(C)C3C(O)C4C(C13)C42CO", "note": "(stereo not given)", "Potency": "inactive"},
      {"compound": "CCCCNC(=O)NS(=O)(=O)c1ccc(N)cc1", "Potency": "2.11 µM (active)"},
      {"compound": "CC(C)C(=O)Oc1ccc(CO)cc1[C@H](CCN(C(C)C)C(C)C)c1ccccc1", "Potency": "inactive"},
      {"compound": "CC(C)(C)c1ccc(C(O)CCCN2CCC(C(O)(c3ccccc3)c3ccccc3)CC2)cc1", "note": "(stereo not given)", "Potency": "11.9 µM (active)"},
      {"compound": "O=C(O)CNC(=O)c1ccccc1", "Potency": "inactive"},
      {"compound": "CNc1c2c(nn1C)CCCC2", "Potency": "inactive"},
      {"compound": "CC/C=C\\C[C@H]1C(=O)C=C[C@@H]1CCCCCCCC(=O)O", "Potency": "23.1 µM (active)"},
      {"compound": "Cc1nc([C@](C)(O)CO)sc1-c1cnc(N)c(O[C@H](C)c2cc(F)ccc2-n2nccn2)c1", "Potency": "8.33 µM (active)"},
      {"compound": "C=C(C(=O)OC)C1C(O)CC2(C)C(O)CCC(=O)C2C1O", "note": "(stereo not given)", "Potency": "inactive"},
      {"compound": "COc1ccc(C(=O)CC(=O)c2ccc(C(C)(C)C)cc2)cc1", "Potency": "inactive and 16.6 µM (active)"},
      {"compound": "C=C1[C@@H]2[C@H]3OC(=O)C(=C)[C@@H]3CC[C@@](C)(O)[C@@H]2C[C@@H]1O[C@@H]1O[C@H](CO)[C@@H](O)[C@H](O)[C@H]1O", "Potency": "inactive"},
      {"compound": "COc1cc2nccc(Oc3ccc(NC(=O)Nc4ccc(F)cc4F)c(F)c3)c2cc1OC", "Potency": "0.0517 µM (active)"},
      {"compound": "Oc1ccc2ccccc2c1SSc1c(O)ccc2ccccc12", "Potency": "5.25 µM (active) and 9.2 µM (active)"},
      {"compound": "CN(C)CCCNC(=O)c1ccc(-c2cc(O)c3ncccc3c2)cc1", "Potency": "5.17 µM (active) and 14.8 µM (active)"},
      {"compound": "O=C1NC(=O)[C@@H](c2c[nH]c3ccccc23)[C@H]1c1cn2c3c(cccc13)CCC2", "Potency": "0.742 µM (active)"},
      {"compound": "CCOC(=O)OCC/C(SC(=O)OCC)=C(\\C)N(C=O)Cc1cnc(C)nc1N", "Potency": "inactive"},
      {"compound": "OC[C@H]1O[C@@H](OC[C@H]2O[C@@H](OC/C=C/c3ccccc3)[C@H](O)[C@@H](O)[C@@H]2O)[C@@H](O)[C@@H]1O", "Potency": "inactive"},
      {"compound": "CC1CCCC(O)CC(=O)c2c(O)cc(O)cc2CC(=O)O1", "note": "(stereo not given)", "Potency": "2.02 µM (active)"},
      {"compound": "CC(C)c1ccccc1Cc1cc(C(=O)Nc2ccc(S(=O)(=O)c3ccccc3C(C)(C)C)cc2)c(O)c(O)c1O", "Potency": "7.42 µM (active)"},
      {"compound": "COc1ccc(C(=O)c2ccccc2)c(O)c1", "Potency": "inactive"},
      {"compound": "COc1cc(/C=C/CO)cc(OC)c1O[C@@H]1O[C@H](CO[C@@H]2O[C@H](CO)[C@@H](O)[C@H](O)[C@H]2O)[C@@H](O)[C@H](O)[C@H]1O", "Potency": "inactive"},
      {"compound": "Cc1cc(-c2nncc3c(C(C)(C)C)c(OCc4ncnn4C)nn23)no1", "Potency": "inactive"},
      {"compound": "CCOC(=O)CCN(C(=O)c1ccc2c(c1)nc(CNc1ccc(C(=N)N)cc1)n2C)c1ccccn1", "Potency": "inactive"},
      {"compound": "C=C1C(=O)O[C@@H]2C[C@H](C)[C@@H]3CC(=O)[C@H](O)[C@@]3(C)C[C@H]12", "Potency": "11.6 µM (active)"},
      {"compound": "Cc1[nH]c(=O)c(C#N)cc1-c1ccncc1", "Potency": "inactive"}
    ]}
  ]
}
